A selection: hits, their analogues and other compounds. The true share with any hit is near 11%.
Luciferase inh: blocks purified firefly luciferase enzyme activity. Potency, µM (series often up to 115 µM), actives largely listed as inhibitors. purified P. pyralis luciferase, luminescence, biochemical. hit rate 2.5% among 76,000. AID 1347043; further: nearly all actives have a fitted effect of over 65% in size
Target sequence (P08659 whole entry, looked up): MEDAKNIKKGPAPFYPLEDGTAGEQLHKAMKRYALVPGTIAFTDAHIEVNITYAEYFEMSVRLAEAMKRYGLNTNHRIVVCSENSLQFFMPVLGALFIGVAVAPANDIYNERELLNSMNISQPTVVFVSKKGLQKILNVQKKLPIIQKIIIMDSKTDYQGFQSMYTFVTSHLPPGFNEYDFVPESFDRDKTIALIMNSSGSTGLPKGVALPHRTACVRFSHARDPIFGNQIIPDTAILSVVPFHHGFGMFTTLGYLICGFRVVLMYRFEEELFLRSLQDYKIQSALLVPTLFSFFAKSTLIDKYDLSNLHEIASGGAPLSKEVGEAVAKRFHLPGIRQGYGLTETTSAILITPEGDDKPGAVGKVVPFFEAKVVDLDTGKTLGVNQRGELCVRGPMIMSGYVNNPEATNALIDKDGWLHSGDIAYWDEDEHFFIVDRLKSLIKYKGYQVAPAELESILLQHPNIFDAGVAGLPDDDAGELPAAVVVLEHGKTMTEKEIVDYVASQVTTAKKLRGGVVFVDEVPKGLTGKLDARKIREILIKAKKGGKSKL
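Luminescence read by CCD imager after adding enzyme (10nM final) to wells holding compound, titrated in qHTS. Substrates 10uM each D-luciferin and ATP; buffer 50mM Tris acetate pH 7.5, 10mM Mg acetate, Tween-20, BSA.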
3T3 cytotox: NIH 3T3 cell cytotoxicity; AID 1345082; hit rate 4.3% among 94,000; Potency, µM (series often up to 96.7 µM), without a hit: top-dose activity change, negative = cytotoxicity, hits mostly inhibitors; NIH 3T3 viability, CellTiter-Glo ATP luminescence, 48-72 h; further: nearly all actives have a fitted effect of over 55% in size
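NIH 3T3 cells at 400 cells/well received 23 nL of compound by pintool and were incubated 48 or 72 h at 37 °C. Viability was read as ATP-coupled CellTiter-Glo luminescence.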
HEK293 tox: kills HEK 293 cells | Potency, µM (doses to about 115 µM), for inactives: at the highest dose activity change, negative = cytotoxicity, hits mostly inhibitors | hit rate 6.6% among 94,000 | HEK 293 viability, ATP luminescence (CellTiter-Glo), 48-72 h | AID 1345083; further: nearly all actives have a fitted effect of over 60% in size
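HEK 293 cells at 250 cells/well were exposed to compounds by pintool transfer for 48 or 72 hr at 37 degree Celsius, 5% CO2. Viability was read as ATP-coupled luminescence with CellTiter-Glo after 10 min at room temperature.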
hNpr1 antagonist: human Npr1 receptor antagonism | P16066 | HEK293 hNpr1 GloSensor cGMP, ANP-stimulated luminescence | Potency, µM (top dose mostly 46.3 µM), inactives show at the top dose activity change, negative = inhibition, actives largely listed as inhibitors | hit rate 1.6% among 76,000 | AID 1347048; calls by dose curve; further: nearly all actives have a fitted effect of over 60% in size
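HEK293 cells stably expressing human Npr1 and cGMP GloSensor pGS-40F, loaded 2 h with 2% GloSensor reagent, given compound 30 min at room temperature. Luminescence read before and 20 min after 0.1 nM hNppA.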
* marks the source's active call; other numbers are inactive results; i = inactive; ? = inconclusive; . = not tested or not shown; [ ] = remark or other dose. Unless noted, the call rests on the fitted dose curve; in most records, active means well fitted curve in the direction sought with a large enough effect; inconclusive means small, poorly fitted or top-dose-only effect, or another doubt; inactive means no such curve, though single readings can be large; an effect the other way counts as inactive or inconclusive. On the % scale 0 is the no-effect control and ±100 the full control effect; potency means the concentration at half of the fitted maximal effect.

SMILES	Luciferase inh	3T3 cytotox	HEK293 tox	hNpr1 antagonist
Cc1nc(CN2C(=O)OC3(CCN(C(=O)CCc4ccccn4)CC3)C2(C)c2ccccc2)cs1 (centres undefined)	i	?	2.2%	4.4%
COc1ccc(-c2nc3cc(C(=O)NCCc4ccccc4)ccc3o2)cn1	.	-11.9%	?	.
O=C([C@H]1CCCN1C(=O)c1ccc(F)cc1)N1CCC(N2CCOC2=O)CC1	.	-13.2%	-4.4%	.
O=C(NCc1ccc(F)c(F)c1)c1ccc2nnc(-c3cccc(C(F)(F)F)c3)n2c1	.	25.1µM*	31.6µM*	.
Cc1ccc(-n2nc(C)c([C@@H]3C=C[C@@H](N)C3)c2C)cc1Cl	70.8µM*	28.2µM*	39.8µM*	2.5%[70.6 µM]
COc1cccc(N2C(=O)NC(=NC3CCCCC3)C23CCN(Cc2cccnc2)CC3)c1	.	?	-9.0%	.
Cc1cc(C)cc(OCC(=O)c2ccc3c(c2)N(CC(=O)N(C)Cc2ccccc2)C(=O)CO3)c1	i	?	31.6µM*	-2.9%
Cn1cnc2cc(-c3ccccc3)cc(C(=O)NCc3cccnc3)c21	i	?	-24.3%[172 µM]	-4.9%[70.6 µM]
CC(C)c1nc(-c2ccc(OC3CCN(C(=O)Cc4c[nH]c5ccccc45)C3)cc2)no1 (centres undefined)	i	?	?	?
O=C(NCC1CCCCC1)c1noc(-c2ccc[nH]c2=O)n1	i	4.3%	15.1%	-1.0%
Cc1ccc(-c2cccc(CN3CCCC3C(=O)NCc3ccccc3Cl)c2)cc1Cl (centres undefined)	.	?	44.7µM*	.
C=CCn1cc2c3c(cccc31)[C@H](CC(C)C)N[C@H](C(=O)NCc1ccccn1)C2	i	?	50.1µM*	-13.0%[70.6 µM]
CO[C@H]1C(=O)N(C(C)C)[C@H]1C1CCN(S(=O)(=O)c2cccc3cccnc23)CC1	.	-12.4%	-2.1%	.
O=c1n(-c2ccc(Cl)cc2)nc2n1CCN(Cc1ccc(F)cc1)C2	.	28.2µM*	39.8µM*	.
COc1ccc(C2(C(=O)N3c4ccccc4CC3c3noc(C4CCOCC4)n3)CC2)cc1 (centres undefined)	25.1µM*	?	?	-3.7%
COc1cc(OC)cc(C(=O)Nc2ccc3c(c2)CN(Cc2ccc(F)cc2)C(=O)C(C)O3)c1 (centres undefined)	i	?	?	-19.6%
c1ccc(CN2CCC[C@H]2c2nc(-c3ccnc(N4CCOCC4)c3)no2)nc1	i	35.5µM*	?	-5.9%[70.6 µM]
COC(=O)CNC(=O)c1nc(-c2cc(Cl)cc(Cl)c2)c2ccccn12	i	-15.1%	35.5µM*	-24.7%
N#Cc1ccc(CN2CCC3(C2)C(=O)N(c2ccccc2)c2ccccc23)cc1 (centres undefined)	.	?	15.8µM*	.
Cc1nc(-c2ccc(F)cc2)n(CC(=O)Nc2ccc3c(c2)OCO3)c(=O)c1CCO	i	-13.5%	?	-13.0%
CN(CC(=O)N1CCC(CCOc2ccc(F)cc2)C1)S(=O)(=O)c1ccc2c(c1)oc(=O)n2C (centres undefined)	i	?	35.5µM*	?
COc1ccccc1N1CCN(C(=O)C[C@@H]2CCNC[C@@H]2Cc2cc(-c3ccc(C(C)(C)C)cc3)on2)CC1	i	?	?	-1.3%
O=C(c1cccc(F)c1)N1CCC(n2cc(-c3nc(-c4ccccc4)no3)nn2)C1 (centres undefined)	i	?	?	-4.9%
Cc1cnc(CCNC(=O)Cc2cccc(F)c2)n1Cc1ccc(F)cc1	i	?	?	4.6%
CCOc1ccc(NC(=O)Cn2cccc2-c2nc(-c3ccccc3)no2)cc1	i	?	28.2µM*	-3.6%
SMILES	Luciferase inh	3T3 cytotox	HEK293 tox	hNpr1 antagonist
COCCNC(=O)c1ccc2c(c1)N(C)C(CC(=O)N1CCCC1)CO2 (centres undefined)	i	-20.9%	-18.4%	-2.8%
CC1Oc2ccc(NC(=O)c3c(F)cccc3F)cc2CN(Cc2ccc(Cl)cc2)C1=O (centres undefined)	i	?	15.8µM*	-27.4%
COc1ccc(-c2nc(C(=O)N3CCOCC3)n3ccccc23)cc1	i	-21.4%[138 µM]	?	16.3%[70.6 µM]
Cc1cccc(N2Cc3c(NCCO)ncnc3N(C)CC2=O)c1	.	-15.0%[138 µM]	2.6%[172 µM]	.
Cc1cn2nc(C(=O)N3CCC(NC(=O)C(C)c4ccccc4)CC3)cc2c(=O)[nH]1 (centres undefined)	i	i	-1.0%	0.6%
O=C(NCc1ccc2c(c1)OCO2)C1Cn2cccc2C(=O)N1Cc1cccnc1 (centres undefined)	i	-1.1%	-0.6%	-13.9%
O=C(C[C@H]1NC(=O)c2ccccc2NC1=O)Nc1cccc(C(F)(F)F)c1	i	?	44.7µM*	-0.1%
COc1ccc2[nH]c3c(c2c1)CCNC31CCN(C2CCCC2)CC1	i	?	?	-6.5%
Cc1ccc(C2Cn3nnc(-c4noc(-c5n[nH]c6c5CCCC6)n4)c3CO2)cc1 (centres undefined)	i	?	?	1.3%
CC1=C[C@@H](CNCCN(C)C)[C@H](C(C)C)C[C@H]1Cc1nnc(C)o1	i	1.2%[174 µM]	-2.0%[172 µM]	-2.8%[70.6 µM]
CCCC(=O)Nc1cc(C2CC2)nn1-c1ccccc1	.	-15.1%[138 µM]	-22.7%[172 µM]	.
Cc1ccccc1-c1[nH]nc2ncc(-c3ccc(F)cc3)nc12	22.4µM*	?	44.7µM*	-14.8%[70.6 µM]
COc1ccc(NC(=O)Cn2c(-c3ccccc3)nc(C)c(CCO)c2=O)cc1Cl	i	?	25.1µM*	-24.3%
CCCNC(=O)N1CCC(Oc2ccccc2-c2nc(-c3ccncc3)no2)C1 (centres undefined)	i	?	-20.7%	4.7%
O=C(NCCN1CCOCC1)c1ccc2nc(-c3ccnc(Cl)c3)oc2c1	.	-8.3%[138 µM]	-14.5%[172 µM]	.
O=S(=O)(c1ccc2c(c1)CCC2)N1CCCC1c1nncn1C1CCCC1 (centres undefined)	.	-17.4%	-3.0%	.
CN(C)C(=O)c1cc(-c2cccnc2)nc2c1cnn2C	.	-28.2%[138 µM]	-29.1%[172 µM]	.
O=C(C1CCCO1)N1CCc2c(n(Cc3ccccc3)n(-c3ccccc3)c2=O)C1 (centres undefined)	i	31.6µM*	-5.7%[172 µM]	2.0%[70.6 µM]
COc1cc2c(cc1-c1cccc(C(F)(F)F)c1)OCC(C)(C)CC2CO (centres undefined)	.	28.2µM*	31.6µM*	.
O=C(NCc1ccccn1)c1nc2sccn2c1-c1ccc(F)cc1	.	?	-22.3%	.
N#Cc1cccc(-c2c(C(=O)NCCc3ccccc3F)nc3sccn23)c1	.	-28.4%	?	.
COCCN(C)Cc1nc(Cc2ccccc2Cl)no1	i	2.1%	i	3.3%
CCOCC1(C)COc2ccc(C(=O)Nc3ccc(F)c(Cl)c3)cc2N1 (centres undefined)	?	31.6µM*	39.8µM*	?
COc1ccc(CCNC(=O)c2noc(-c3ccccc3F)n2)cc1OC	i	?	31.6µM*	?
CCCn1cc(CNC(=O)c2ccc3c(c2)n(CC)c(=O)c2ccnn23)c(C)n1	i	?	79.4µM*	-0.1%
COc1ncccc1-c1nccc2c(=O)cc(N(C)c3ccccc3)oc12	i	35.5µM*	?	-1.9%[70.6 µM]
O=C(Cc1ccc2c(c1)OCO2)N(Cc1ccncc1)Cc1cccc(OCCc2ccc(F)cc2)c1	i	35.5µM*	39.8µM*	?

Bioassay records as filed in PubChem BioAssay.
